# Several values for one entry are separate records, joined by “and”; a condition that tells them apart may be missing. Equal values may be shown once. A number with no mark means an inactive call. Records with an inconclusive call do not appear. Where a call stands in place of a potency, no number is given. Activity calls are given as the source filed them. Unless noted, the call rests on the fitted dose curve; in most records, active means well fitted curve in the direction sought with a large enough effect in the repeat runs; inconclusive means weak or mixed curves; inactive means no such curve, though single readings can be large; an effect the other way counts as inactive or inconclusive.
# Experiments:
# [1] = target: Progesterone receptor (Homo sapiens) (UniProt P06401); test: qHTS assay to identify small molecule agonists of the progesterone receptor (PR) signaling pathway (AID 1346784; calls by dose curve; further: nearly all actives have a fitted effect of over 30% in size; further: potency means the concentration at half of the fitted maximal effect)
# How it was run: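 The screen uses PR-UAS-bla HEK 293T cells in charcoal-stripped serum (2%). Compounds are applied for 16 hr at 37C after a 6 hr pre-incubation, and reporter activity is detected with a FRET beta-lactamase substrate after 2 hr at room temperature.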
# [2] = target: Progesterone receptor (Homo sapiens) (UniProt P06401); test: qHTS assay to identify small molecule antagonists of the progesterone receptor (PR) signaling pathway (AID 1346795; active means well fitted inhibition curve with a large enough effect in the signal ratio in the repeat runs, not every such curve was filed as active; the % refers to the signal ratio; further: potency means the concentration at half of the fitted maximal effect)
# How it was run: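 After 6 hr plating at 37C in 2% stripped-serum medium, PR-UAS-bla HEK293T cells got compounds, then 1 nM R5020. Sixteen hours later, LiveBLAzer substrate was applied for 2 hr at room temperature and fluorescence was recorded.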
# [3] = qHTS assay to identify small molecule antagonists of the progesterone receptor (PR) signaling pathway - cell viability counter screen (AID 1346798); further: nearly all actives have a fitted effect of over 50% in size; further: potency means the concentration at half of the fitted maximal effect; on activity change, negative = cytotoxicity: series mostly up to about 92 µM
# How it was run: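 Viability was determined by ATP-based luminescence (CellTiter-Glo) in PR-UAS-bla HEK293T cells cultured in 2% charcoal-stripped serum and incubated 16 hr with compounds under R5020 stimulation.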
# [4] = qHTS assay to identify small molecule antagonists of the TGF-beta/Smad signaling pathway - cell viability counter screen (AID 1346824); further: nearly all actives have a fitted effect of over 50% in size; further: potency means the concentration at half of the fitted maximal effect
# How it was run: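 Cytotoxicity counter-screen run in the same wells as the beta-lactamase Smad reporter read: CellTiter-Glo luminescence after 30 min at room temperature. HEK 293T SBE-bla cells had 5 hr compound exposure at 37 C with TGF-beta1 (0.25 ng/mL stock).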
# [5] = qHTS assay to identify small molecule agonists of the TGF-beta/Smad signaling pathway - cell viability counter screen (AID 1346829); further: nearly all actives have a fitted effect of over 45% in size; further: potency means the concentration at half of the fitted maximal effect; on activity change, negative = cytotoxicity: top concentration of the series differs between compounds
# How it was run: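 Compound-treated SBE-bla HEK 293T cells (5 hr, 37 C) were assessed for viability with CellTiter-Glo in parallel with the reporter read.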
# [6] = qHTS assay to identify small molecule agonists of the TGF-beta/Smad signaling pathway (AID 1346859; active means well fitted activation curve with a large enough effect in the signal ratio in the repeat runs, not every such curve was filed as active; the % refers to the signal ratio; further: series mostly up to about 77 µM)
# How it was run: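 Dual-wavelength fluorescence (460/530 nm emission) quantified beta-lactamase expression under the Smad binding element in HEK 293T cells following 5 hr compound treatment at 37 C.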
# [7] = Human pregnane X receptor (PXR) small molecule agonists, qHTS cell viability counter screen (AID 1346977); further: nearly all actives have a fitted effect of over 50% in size; further: potency means the concentration at half of the fitted maximal effect
# How it was run: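 HepG2 cells stably carrying the PXR-Luc reporter are cultured with 5% charcoal-stripped FBS and treated with compounds for 24hr. CellTiter-Fluor is added at 23hr and fluorescence is read after 1hr.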
# [8] = qHTS assay to identify small molecule agonists of the progesterone receptor (PR) signaling pathway - cell viability counter screen (AID 1346799; calls by dose curve; further: nearly all actives have a fitted effect of over 45% in size; further: potency means the concentration at half of the fitted maximal effect)
# How it was run: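 Viability was scored by ATP luminescence (CellTiter-Glo, 30 min, room temperature) in the same wells used for the reporter readout, after 16 hr compound exposure of PR-UAS-bla HEK293T cells.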
# [9] = target: Thyrotropin-releasing hormone receptor (Homo sapiens) (UniProt P34981); test: qHTS assay to identify small molecule antagonists of the thyrotropin-releasing hormone receptor (TRHR) signaling pathway (AID 1346877; active means well fitted inhibition curve with a large enough effect in the repeat runs, not every such curve was filed as active; further: potency means the concentration at half of the fitted maximal effect; on activity, negative = inhibition: series mostly up to about 51 µM)
# How it was run: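 HEK293/TRHR cells, 18 h, 37 °C; Ca2+ dye 2 h; cpd 5 min RT; TRH 1 nM final; fluorescence read 3 min, 1 s intervals; 15 concs, triplicate.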
# [10] = target: Thyrotropin-releasing hormone receptor (Homo sapiens) (UniProt P34981); test: qHTS assay to identify small molecule agonists of the thyrotropin-releasing hormone receptor (TRHR) signaling pathway (AID 1346891; calls by dose curve;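 further: HEK293 cells expressing TRHR with calcium dye readout; series mostly up to about 58 µM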)
# How it was run: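 Kinetic fluorescence (3 min, 1 s intervals) reported intracellular calcium after compound transfer onto TRHR-Hek293 cells pre-loaded with dye for 2 h at 37 °C.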
# Sequence of Progesterone receptor (Homo sapiens) (P06401 whole entry, looked up): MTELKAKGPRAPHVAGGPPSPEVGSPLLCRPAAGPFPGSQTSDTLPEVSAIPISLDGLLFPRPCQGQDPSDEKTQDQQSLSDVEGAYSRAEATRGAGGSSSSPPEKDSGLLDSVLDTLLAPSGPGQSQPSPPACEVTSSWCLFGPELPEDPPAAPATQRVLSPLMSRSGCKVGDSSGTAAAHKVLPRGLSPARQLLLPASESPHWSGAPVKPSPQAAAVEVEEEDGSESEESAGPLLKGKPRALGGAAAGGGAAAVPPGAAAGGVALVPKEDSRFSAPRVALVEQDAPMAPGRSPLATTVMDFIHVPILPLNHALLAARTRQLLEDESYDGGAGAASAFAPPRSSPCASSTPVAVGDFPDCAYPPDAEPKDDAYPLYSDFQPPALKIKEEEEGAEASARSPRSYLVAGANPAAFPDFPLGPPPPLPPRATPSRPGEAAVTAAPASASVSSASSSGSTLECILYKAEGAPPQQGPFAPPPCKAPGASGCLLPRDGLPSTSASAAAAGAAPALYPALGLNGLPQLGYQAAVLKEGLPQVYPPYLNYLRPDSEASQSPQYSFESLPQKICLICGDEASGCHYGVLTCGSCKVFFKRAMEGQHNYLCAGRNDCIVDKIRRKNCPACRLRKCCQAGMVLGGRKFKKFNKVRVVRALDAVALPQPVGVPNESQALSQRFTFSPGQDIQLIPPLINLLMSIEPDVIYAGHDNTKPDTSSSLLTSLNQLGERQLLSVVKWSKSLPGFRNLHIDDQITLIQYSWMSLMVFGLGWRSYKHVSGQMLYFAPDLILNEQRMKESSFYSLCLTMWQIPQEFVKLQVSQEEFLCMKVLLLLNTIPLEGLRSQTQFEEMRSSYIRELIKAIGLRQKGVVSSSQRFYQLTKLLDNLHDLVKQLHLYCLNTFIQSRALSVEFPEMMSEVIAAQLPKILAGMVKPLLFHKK
# Sequence of Thyrotropin-releasing hormone receptor (Homo sapiens) (P34981 whole entry, looked up): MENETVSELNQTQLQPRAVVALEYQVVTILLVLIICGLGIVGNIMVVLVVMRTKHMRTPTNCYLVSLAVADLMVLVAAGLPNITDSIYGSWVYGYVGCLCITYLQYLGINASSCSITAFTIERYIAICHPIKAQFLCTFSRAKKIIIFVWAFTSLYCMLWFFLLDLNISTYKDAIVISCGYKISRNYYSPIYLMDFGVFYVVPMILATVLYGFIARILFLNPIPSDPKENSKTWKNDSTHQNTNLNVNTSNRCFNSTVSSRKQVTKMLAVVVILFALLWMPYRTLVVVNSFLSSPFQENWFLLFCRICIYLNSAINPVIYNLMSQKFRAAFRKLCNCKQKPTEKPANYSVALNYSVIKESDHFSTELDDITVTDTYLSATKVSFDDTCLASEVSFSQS
structure (smiles),measurement,setting,value
Oc1cccc(-c2ccccc2)c1,Potency,[1],inactive
same,Potency,[2],30.6 µM (active)
same,Potency,[3],inactive
same,Potency,[4],inactive
same,Potency,[5],inactive
same,outcome,[6],inactive
same,Potency,[7],inactive
O=C1C=CC(=O)c2ccccc21,Potency,[1],inactive
same,Potency,[2],inactive
same,Potency,[3],inactive
same,Potency,[8],inactive
same,Potency,[4],24.5 µM (active)
same,Potency,[5],49 µM (active)
same,Potency,[9],21.3 µM (active)
same,Potency,[10],inactive
same,Potency,[7],48.6 µM (active)
COP(=O)(OC)SCn1c(=O)oc2cc(Cl)cnc21,Potency,[1],inactive
same,Potency,[2],inactive
same,Potency,[3],inactive
same,Potency,[8],inactive
same,Potency,[4],inactive
same,outcome,[6],inactive
same,Potency,[7],30.6 µM (active)
CCOP(=S)(OCC)SCS(=O)(=O)CC,Potency,[1],inactive
same,Potency,[2],inactive
same,Potency,[3],inactive
same,Potency,[8],inactive
same,Potency,[5],inactive
same,outcome,[6],inactive
same,Potency,[9],inactive
same,Potency,[10],inactive
same,Potency,[7],inactive
BrCBr,Potency,[1],inactive
same,Potency,[2],inactive
same,Potency,[3],inactive
same,Potency,[8],inactive
same,Potency,[4],inactive
same,outcome,[6],inactive
same,Potency,[9],inactive
same,Potency,[10],inactive
same,Potency,[7],inactive
Brc1c(Br)c(Br)c(Oc2c(Br)c(Br)c(Br)c(Br)c2Br)c(Br)c1Br,activation,[1],-1.27% [at 19 µM]
same,"activity change, negative = inhibition",[2],0.347% [at 18.9 µM]
same,"activity change, negative = cytotoxicity",[3],-6.81% [at 18.9 µM]
same,"activity change, negative = cytotoxicity",[8],-0.672% [at 19 µM]
same,"viability change, negative = cytotoxic",[4],12.3% [at 15.8 µM]
same,activation,[6],4.57% [at 15.8 µM]
same,"activity, negative = inhibition",[9],2.65% [at 10.5 µM]
same,activation,[10],-0.444% [at 11.8 µM]
same,"activity change, negative = cytotoxicity",[7],1.58% [at 19 µM]
BrC(Br)Br,Potency,[1],7.7 µM (active)
same,Potency,[2],inactive
same,Potency,[3],inactive
same,Potency,[4],inactive
same,Potency,[5],inactive
same,outcome,[6],inactive
same,Potency,[7],inactive
CCCCCCCCCCCCCCCCCCn1cc[n+](C)c1,Potency,[1],inactive
same,Potency,[2],54.2 µM (active)
same,Potency,[8],30.5 µM (active)
same,Potency,[4],21.7 µM (active)
same,Potency,[5],48.7 µM (active)
same,Potency,[9],inactive
same,Potency,[10],inactive
same,Potency,[7],8.58 µM (active)
Nc1ccc([N+](=O)[O-])cc1Cl,Potency,[1],inactive
same,Potency,[2],54.5 µM (active)
same,Potency,[3],inactive
same,Potency,[4],inactive
same,outcome,[6],inactive
Cc1cc(N=Nc2ccccc2C)ccc1N,Potency,[1],inactive
same,Potency,[2],12.2 µM (active)
same,Potency,[3],inactive
same,Potency,[4],inactive
same,Potency,[5],inactive
same,outcome,[6],inactive
same,Potency,[9],inactive
same,Potency,[10],inactive
same,Potency,[7],4.47 µM (active) and 6.86 µM (active)
Clc1ccc(COC(Cn2ccnc2)c2ccc(Cl)cc2Cl)cc1 (configuration not stated),Potency,[1],inactive
same,Potency,[2],5.31 µM (active)
same,Potency,[3],18 µM (active) and 27.2 µM (active) and 6.68 µM (active)
same,Potency,[8],45.3 µM (active) and 15.3 µM (active) and 5.96 µM (active)
same,Potency,[4],inactive
same,outcome,[6],inactive
same,Potency,[7],45.3 µM (active) and 48.4 µM (active) and 26.6 µM (active)
ClC1=C(Cl)[C@]2(Cl)[C@@H]3[C@@H](Cl)[C@@H](Cl)C[C@@H]3[C@@]1(Cl)C2(Cl)Cl,Potency,[1],inactive
same,Potency,[2],inactive
same,Potency,[3],inactive
same,Potency,[4],inactive
same,Potency,[5],inactive
same,outcome,[6],inactive
same,Potency,[9],inactive
same,Potency,[10],inactive
same,Potency,[7],inactive
CCCCCCCCCCBr,Potency,[1],inactive
same,Potency,[2],inactive
same,Potency,[3],inactive
same,Potency,[5],inactive
same,outcome,[6],inactive
same,Potency,[9],inactive
same,Potency,[7],inactive
CCOP(=S)(OCC)OC(Cl)C(Cl)(Cl)Cl (configuration not stated),Potency,[1],inactive
same,Potency,[2],inactive
same,Potency,[3],inactive
same,Potency,[8],inactive
same,Potency,[4],inactive
same,Potency,[5],inactive
same,outcome,[6],inactive
same,Potency,[7],inactive
CSCCCN=C=S,Potency,[1],inactive
same,Potency,[2],inactive
same,Potency,[3],inactive
same,Potency,[8],inactive
same,Potency,[4],inactive
same,outcome,[6],inactive
same,Potency,[9],inactive
same,Potency,[10],inactive
same,Potency,[7],inactive
CC(C)CCCCCCCOP(=O)(Oc1ccccc1)Oc1ccccc1,Potency,[1],inactive
same,Potency,[2],24.5 µM (active)
same,Potency,[8],inactive
same,Potency,[4],inactive
same,outcome,[6],inactive
same,Potency,[9],inactive
same,Potency,[10],inactive
same,Potency,[7],inactive
CCOC(=O)c1ccccc1S(=O)(=O)NC(=O)Nc1nc(Cl)cc(OC)n1,Potency,[1],inactive
same,Potency,[2],inactive
same,Potency,[3],inactive
same,Potency,[4],inactive
same,Potency,[5],inactive
same,outcome,[6],inactive
same,Potency,[7],inactive
Oc1ccc(I)cc1,Potency,[1],inactive
same,Potency,[2],61.1 µM (active)
same,Potency,[3],inactive
same,Potency,[8],inactive
same,Potency,[4],inactive
same,Potency,[5],inactive
same,outcome,[6],inactive
same,Potency,[7],inactive
CN(C)C1CSSSC1,Potency,[1],inactive
same,Potency,[2],inactive
same,Potency,[3],inactive
same,Potency,[8],inactive
same,Potency,[5],inactive
same,outcome,[6],inactive
same,Potency,[9],inactive
same,Potency,[10],inactive
same,Potency,[7],inactive
COc1ccc([N+](=O)[O-])cc1O,Potency,[1],inactive
same,Potency,[2],inactive
same,Potency,[8],inactive
same,Potency,[4],inactive
same,Potency,[5],inactive
same,outcome,[6],inactive
same,Potency,[9],inactive
same,Potency,[10],inactive
same,Potency,[7],inactive
CCSC(C)CC1CC(=O)C(/C(CC)=N/OC/C=C/Cl)=C(O)C1 (configuration not stated),Potency,[1],inactive
same,Potency,[2],inactive
same,Potency,[3],inactive
same,Potency,[8],inactive
same,Potency,[4],inactive
same,Potency,[5],inactive
same,outcome,[6],inactive
same,Potency,[9],inactive
same,Potency,[7],inactive
COC(=O)N(C(=O)N1COC2(C(=O)OC)Cc3cc(Cl)ccc3C2=N1)c1ccc(OC(F)(F)F)cc1 (configuration not stated),Potency,[1],inactive
same,Potency,[2],29.8 µM (active)
same,Potency,[3],inactive
same,Potency,[8],inactive
same,Potency,[4],inactive
same,Potency,[5],inactive
same,outcome,[6],inactive
same,Potency,[7],inactive
COc1ccc(N)cc1N,Potency,[1],inactive
same,Potency,[2],inactive
same,Potency,[3],inactive
same,Potency,[8],inactive
same,Potency,[4],7.14 µM (active) and 21 µM (active)
same,Potency,[5],7.14 µM (active) and 11.8 µM (active)
same,Potency,[9],inactive
same,Potency,[10],inactive
same,Potency,[7],50.1 µM (active)
Clc1ccc(C(c2ccccc2Cl)C(Cl)(Cl)Cl)cc1 (configuration not stated),Potency,[1],inactive
same,Potency,[2],4.51 µM (active)
same,Potency,[3],inactive
same,Potency,[4],inactive
same,outcome,[6],inactive
same,Potency,[9],inactive
same,Potency,[10],inactive
same,Potency,[7],inactive
COCC(=O)N(c1c(C)cccc1C)[C@H](C)C(=O)OC,Potency,[1],inactive
same,Potency,[2],inactive
same,Potency,[3],inactive
same,Potency,[8],inactive
same,Potency,[5],inactive
same,outcome,[6],inactive
same,Potency,[9],inactive
same,Potency,[10],inactive
same,Potency,[7],inactive
Cc1cc(SCc2sc(-c3ccc(C(F)(F)F)c(F)c3)nc2C)ccc1OCC(=O)O,Potency,[1],inactive
same,Potency,[2],17.2 µM (active)
same,Potency,[3],19.3 µM (active)
same,Potency,[8],8.63 µM (active)
same,Potency,[4],inactive
same,Potency,[5],inactive
same,Potency,[9],inactive
ClCc1ccc(Cl)cc1Cl,Potency,[1],inactive
same,Potency,[2],inactive
same,Potency,[3],inactive
same,Potency,[8],inactive
same,Potency,[4],inactive
same,Potency,[5],inactive
same,Potency,[7],inactive

# From PubChem BioAssay (Tox21)
